This is a sample that favours compounds with a hit; in the whole collection about 19% have one here.
HT1080 IDH1KD tx: qHTS for induction of synthetic lethality in tumor cells producing 2HG: qHTS for the HT-1080-IDH1KD cell line; HT-1080 IDH1 knockdown viability, ATP luminescence, 48 h; Potency, µM (highest dose often 46.1 µM), inactives show top-dose activity, negative = toxicity, usual class: cytotoxic; 2% of 360,000 active; AID 686971, 2013;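 further: potency means the concentration at half of the fitted maximal effect; 0% = DMSO wells and -100% = cell-free medium wells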
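Using the IDH1-knockdown HT-1080 line run in the same batch and compound series as the NT line, viability after 48 h at 37 °C was determined by CellTiter-Glo luminescence and expressed as % activity.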
DT40 TDP1 no CPT: qHTS for Inhibitors of human tyrosyl-DNA phosphodiesterase 1 (TDP1): qHTS in cells in absence of CPT; AID 686978, 2013; 15% of 420,000 active; DT40 Tdp1-/- hTDP1 cells, no CPT, ATP luminescence, 48 h; Potency, µM (doses to about 46.2 µM), for inactives: at the highest dose activity change, negative = growth inhibition, actives largely listed as inhibitors; further: potency means the concentration at half of the fitted maximal effect; nearly all actives have a fitted effect of over 55% in size
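Cells were dispensed at 400 per well, compounds added by pin tool, plates incubated ≥48 hr at 37 °C, then CellTiter-Glo added for 30 min at room temperature before luminescence reading. Line: DT40 Tdp1-/- complemented with hTDP1; camptothecin omitted.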
HT1080-NT tox: qHTS for induction of synthetic lethality in tumor cells producing 2HG: qHTS for the HT-1080-NT fibrosarcoma cell line; 1.6% of 360,000 active; Potency, µM (top dose mostly 46.1 µM), for the others: at the highest dose activity, negative = less viability, most hits filed as cytotoxic; HT-1080-NT fibrosarcoma viability, CellTiter-Glo ATP luminescence, 48 h; AID 686970, 2013;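 further: NT is the 2HG producing partner of a matched IDH1 knockdown line; potency means the concentration at half of the fitted maximal effect; 0% = DMSO-treated cells and -100% = media-only wells without cells; nearly all actives have a fitted effect of over 55% in size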
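Compounds were tested in concentration-response format on HT-1080-NT cells for 48 hours at 37 degrees C. Cell viability came from CellTiter-Glo luminescence; curves were classified by r2, response magnitude and activity.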
DT40 TDP1 CPT: qHTS for Inhibitors of human tyrosyl-DNA phosphodiesterase 1 (TDP1): qHTS in cells in presence of CPT; chicken DT40 Tdp1-/-;hTDP1 cells + 20 nM CPT, ATP luminescence, 48 h; Potency, µM (series often up to 46.2 µM), for inactives: at the top dose activity change, negative = growth inhibition, most hits filed as inhibitors; 12% of 420,000 active; AID 686979, 2013; further: potency means the concentration at half of the fitted maximal effect; nearly all actives have a fitted effect of over 55% in size
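Chicken DT40 Tdp1-/- cells complemented with human TDP1, 400 cells/well, exposed to compounds plus 20 nM camptothecin for at least 48 h at 37 C; viability read as ATP content by CellTiter-Glo luminescence.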
IL1B secr inh: qHTS for Inhibitors of Inflammasome Signaling: IL-1-beta AlphaLISA Primary Screen; THP-1 LPS/ATP IL-1B secretion, AlphaLISA, 16 h; hits give low values; activity change, % at 57.5 µM; 4.7% of 360,000 active; AID 743279, 2014; in the data active means activity change below about -50%; inconclusive means mostly about -30% to -49%
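Secreted IL-1B measured by AlphaLISA bead assay after 16 h compound exposure of THP-1 cells; compounds (final up to 57.5 uM) added 1 h before LPS (250 ng/mL) and ATP (1.25 mM) stimulation; lower signal means less secretion.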
Starred values were filed as active, the others as inactive; u = inconclusive; x = no result shown; [ ] = another dose, or the depositor's remark. Unless noted, the call rests on the fitted dose curve; in most records, active means well fitted curve in the direction sought with a large enough effect; inconclusive means small, poorly fitted or top-dose-only effect, or another doubt; inactive means no such curve, though single readings can be large; an effect the other way counts as inactive or inconclusive. Unless noted, on the % scale 0 is the no-effect control and ±100 the full control effect.

SMILES	HT1080 IDH1KD tx	DT40 TDP1 no CPT	HT1080-NT tox	DT40 TDP1 CPT	IL1B secr inh
Cc1nc(N2CCN(c3ccccn3)CC2)c2c(C)c(C(=O)N3CCN(c4cccc(Cl)c4)CC3)sc2n1	-17%	21µM*	0%	15µM*	-5
CCCCN1CN(Cc2ccccc2)CNC1=S	-2%	u	-5%	18µM*	22
CCCNC(=O)c1ccc(N2CCC3(CC2)CC(c2cccc(Br)c2)=NO3)c(N)c1	-11%	u	-13%	u	-3
CC(CNC(=O)C1CCN(S(=O)(=O)c2ccc3c(ccn3C)c2)CC1)c1ccccc1 (stereo not given)	x	-4%	x	-23%	x
COC(=O)c1ccc2nc(-c3ccc(C#N)cc3)c(Cc3cccc(F)c3)n2c1	-15%	18µM*	-9%	15µM*	3
CC(C)NC(=O)COc1nncc2ccccc12	7%	7%	10%	24%	-4
CCN(CC)S(=O)(=O)c1ccc(NC(=O)c2cc(-c3cccs3)nc3ccccc23)cc1	u	u	u	u	-7
N#CC1=C(N)C(C#N)(C#N)C(c2cccnc2)C2CC(c3ccccc3)CC=C12 (stereo not given)	-8%[9.24 µM]	21µM*	u	16µM*	4
COc1ccc(NC(=O)C(C)N2C(=O)C3CC=C(Cl)CC3C2=O)cc1 (stereo not given)	-7%	-4%	-3%	-4%	12
CC(=O)N1CCN(c2ccc(NC(=O)c3ccc4c(c3)OCCO4)cc2Cl)CC1	-20%	u	-21%	u	-88*
COc1ccc(C(CNC(=O)c2ccc(F)cc2)N2CCCC2)cc1 (stereo not given)	x	-29%	x	-28%	x
O=C(N=Nc1c(O)n(Cc2ccccc2)c2ccccc12)c1cc2ccccc2cc1O	-3%	15µM*	-6%	u	1
Cc1nn(-c2cccc(C(F)(F)F)c2)c(=O)c2ccccc12	-25%	0%	-21%	-5%	16
Cc1ccc(S(=O)(=O)N(C)c2ccc(C(=O)NCC(c3ccccc3)N3CCCC3)cc2)cc1 (stereo not given)	-15%	21µM*	-1%	u	-19
CC(=O)c1ccc(NC(=O)CSc2ccc(-c3sc(C)nc3C)nn2)cc1	-26%	u	-10%	13µM*	-4
Cc1ccc(C(=O)Nc2nnc(-c3ccco3)o2)cc1C	u	15µM*	-21%	23µM*	-20
COc1ccc(CCNC(=O)c2ccc(CS(=O)(=O)Cc3ccc(C)cc3)o2)cc1OC	-4%	23µM*	9%	u	17
OCCNCC(O)CN1c2ccccc2Sc2ccccc21 (stereo not given)	-27%	u	u	u	u
CC1CCN(C(=O)CN2c3ccc(Br)cc3-c3ccccc3S2(=O)=O)CC1	x	21µM*	x	13µM*	x
O=C(CN1CCCCCC1)Nc1ccccc1Cl	-2%	-16%	-2%	-7%	25
COC(=O)c1ccc(NC(=O)C(=O)NCC(c2cccnc2)N2CCc3ccccc32)cc1 (stereo not given)	x	16µM*	x	15µM*	x
COc1cc(-c2cc(C(=O)N(C)Cc3ccccc3)c3ccccc3n2)cc(OC)c1OC	-17%	15µM*	-7%	15µM*	-23
Cn1cc(C(=O)O)c(=O)c2cc(S(=O)(=O)N3CCOCC3)ccc21	x	23µM*	x	16µM*	x
O=C(NC1CCC1)C1CCC(=O)N(Cc2ccc(Cl)cc2)C1 (stereo not given)	3%	-10%	2%	3%	11
CCOC(=O)c1c(NC(=O)CSc2nc(C)cc(C)c2C#N)sc(C(C)=O)c1C	-16%	7.3µM*	u	9.2µM*	12
SMILES	HT1080 IDH1KD tx	DT40 TDP1 no CPT	HT1080-NT tox	DT40 TDP1 CPT	IL1B secr inh
C[C@H](CO)N1C[C@H](C)[C@H](CN(C)S(=O)(=O)c2ccc3ccccc3c2)OCc2cnnn2CCCC1=O	0%	u	-2%	u	-23
CCc1nn(CC(=O)N2CCN(c3ccc(OC)cc3)CC2)c(=O)c2cc3occc3n12	-27%	4%	14%	-17%	-4
CCOC(=O)c1ccc(N=c2sc(C(=O)OC)cc(=O)n2Cc2ccco2)cc1	u	21µM*	u	13µM*	-22
CC(=O)Nc1ccc(-c2ccnc3c2CC(C)(C(=O)NC(C)C)O3)cc1 (stereo not given)	4%	-21%	u	-11%	7
Cc1ccc(C(=O)NCC(=O)Nc2ccncc2)cc1	2%	-13%	3%	u	0
CCc1nc2c(OCCOc3ccc(F)cc3)cccn2c1N(C)C(=O)c1ccc(OC)cc1	8%	u	-9%	u	-24
NC(Cc1ccccc1)c1csc(Nc2ccc(C(=O)c3ccccc3)cc2)n1 (stereo not given)	u	8.2µM*	u	15µM*	-69*
CCOc1ccc(-c2c(C(=O)N/N=C/c3c[nH]c4ccccc34)nnn2-c2nonc2N)cc1	-30%	16µM*	-25%	u	0
c1cnn(-c2cncc(-n3cccn3)n2)c1	1%	-2%	12%	-11%	-16
CCC(C(=O)NC(C)(C)C)N(Cc1ccco1)C(=O)CNS(=O)(=O)c1ccc(OC)cc1 (stereo not given)	12%	-4%	17%	4%	-2
Cc1ccc(NC2=C(NC(=O)c3ccccc3)C(=O)c3ccccc3C2=O)cc1Cl	-16%	21µM*	-18%	8.2µM*	u
Cc1ccc(N/N=C(\C#N)C(N)=S)cc1C	-2%	18µM*	-25%	10µM*	-9
OC[C@@H]1[C@@H](c2ccc(Cl)cc2)C(c2cccc(Cl)c2)=NN1c1ccccc1	-28%	13µM*	u	21µM*	u
COc1ccccc1/C=C/C(=O)c1cc(Br)ccc1OC(=O)c1ccco1	21µM*	u	18µM*	u	-98*
O=C(Nc1c(C(=O)N2CCOCC2)cnn1-c1ccccc1Cl)c1ccco1	1%	-1%	-2%	-7%	46
Cn1cc([N+](=O)[O-])c(C(=O)Nc2ccc(C3CCCCC3)cc2)n1	u	-18%	23µM*	u	x
Cc1ccc(C2CC(c3cccc(C)c3)n3ncnc3N2)cc1 (stereo not given)	-3%	u	-9%	15µM*	-10

Compound activity: PubChem BioAssay, National Center for Advancing Translational Sciences (NCATS)
